Measurements: the supplement of paper PMC9262897, “Low-cost anti-mycobacterial drug discovery using engineered E. coli” (Nature Communications, 2022)
Where a name gives a salt, the structure may show the parent alone. ± gives the standard deviation of the averaged measurements.

Tested on: E. coli TESEC Mtb Alr
Assay: growth (OD600 after 10 h); higher = more growth (less inhibition)
Settings: compound 0.1 mM
Protocol: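 TESEC Mtb Alr E. coli, or the Alr+ wild-type control, in 384-well plates with Prestwick library compounds at 0.1 mM and 1% DMSO, across arabinose induction levels of 1E3 to 1E7 nM. Growth is read as OD600 after 10 h at 37 °C in triplicate biological replicates.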

[1] = arabinose 1000 nM, raw OD600 reference: median of DMSO wells 0.294, cell-free background 0.041
[2] = arabinose 10000 nM, raw OD600 reference: median of DMSO wells 0.264, cell-free background 0.041
[3] = arabinose 100000 nM, raw OD600 reference: median of DMSO wells 0.201, cell-free background 0.041
[4] = arabinose 1000000 nM, raw OD600 reference: median of DMSO wells 0.193, cell-free background 0.041
[5] = arabinose 10000000 nM, raw OD600 reference: median of DMSO wells 0.146, cell-free background 0.041

Row | SMILES | growth [1] | growth [2] | growth [3] | growth [4] | growth [5]
1 | N=C(N)NC(=O)c1nc(Cl)c(N)nc1N [Amiloride hydrochloride dihydrate] | 0.291 ± 0.021 | 0.257 ± 0.003 | 0.255 ± 0.016 | 0.181 ± 0.0048 | 0.15 ± 0.0063
2 | CCOC(=O)C1=C[C@]2(CC)CCCN3CCc4c(n1c1ccccc41)[C@@H]32 [Vinpocetine] | 0.271 ± 0.015 | 0.25 ± 0.0089 | 0.184 ± 0.015 | 0.145 ± 0.005 | 0.143 ± 0.0046
3 | Oc1c(I)cc(Cl)c2cccnc12 [Clioquinol] | 0.0429 ± 0.0016 | 0.0409 ± 0.00085 | 0.0461 ± 0.0025 | 0.0417 ± 0.00053 | 0.0513 ± 0.0023
4 | CO[C@H]1/C=C/O[C@@]2(C)Oc3c(C)c(O)c4c(O)c(c5c(nc6cc(C)ccn65)c4c3C2=O)NC(=O)/C(C)=C\C=C\[C@H](C)[C@H](O)[C@@H](C)[C@@H](O)[C@@H](C)[C@H](OC(C)=O)[C@@H]1C [Rifaximin] | 0.0438 ± 0.0029 | 0.0409 ± 0.0005 | 0.0411 ± 0.00017 | 0.0418 ± 0.0021 | 0.0439 ± 0.0024
5 | Nc1ccc(O)c(C(=O)O)c1 [Mesalamine] | 0.287 ± 0.014 | 0.278 ± 0.0044 | 0.2 ± 0.011 | 0.21 ± 0.0038 | 0.144 ± 0.0074
6 | N=C(N=C(N)N)N1CCOCC1 [Moroxidine hydrochloride] | 0.288 ± 0.017 | 0.2687 ± 0.0004 | 0.225 ± 0.022 | 0.186 ± 0.013 | 0.152 ± 0.0076
7 | CC(C)(C)C(=O)OCOC(=O)[C@@H]1N2C(=O)[C@@H](/N=C/N3CCCCCC3)[C@H]2SC1(C)C [Pivmecillinam hydrochloride] | 0.249 ± 0.0036 | 0.282 ± 0.0063 | 0.326 ± 0.0058 | 0.191 ± 0.016 | 0.191 ± 0.021
8 | Cc1onc(-c2c(F)cccc2Cl)c1C(=O)N[C@@H]1C(=O)N2[C@@H]1SC(C)(C)[C@@H]2C(=O)O [Flucloxacillin sodium] | 0.2863 ± 0.0017 | 0.26 ± 0.0097 | 0.186 ± 0.022 | 0.172 ± 0.006 | 0.136 ± 0.0023
